From PubChem BioAssay (NCI) come the findings set out here.

Compounds without any hit were thinned out: in the full panel of roughly 83,000, 20% have a hit.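 A percent growth of 40 corresponds to 60% growth inhibition; 0 means no net growth; -100 means all cells died. Active threshold: below 10.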 A number with no mark means an inactive call. Active and inactive are the calls of the source.

This assay relates to MDA-MB-468 breast. In words: NCI-60 one-dose screen, 48 h (100 = growth as untreated, 0 = no growth, -100 = all killed). The settings on record: 10 µM unless noted.
On to `O=C(Nc1ccc(Br)cc1F)c1cc(Cl)ccc1O`, for which the growth is -14.5% (active).

For `CCCCCCCCCCCC[n+]1ccc2ccccc2c1`, the growth is -30% (active).

Turning to `CC[C@@H](C)/C=C(C)/C=C/C(=O)c1c(O)c(-c2ccc(O)cc2)cn(OC2CC(=O)CCC(C)OC(=O)CC2O)c1=O` (stereo not given in full), the growth is -29.9% (active).

For `O=S(=O)(c1ccc(N/N=C\c2ccccc2Cl)cc1)c1ccc(N/N=C/c2ccccc2Cl)cc1`, the growth is 91.5%.

With `N#Cc1c(-c2ccccc2)nc2c(c(-c3ccccc3)nn2-c2ccccc2)c1-c1ccc(N2CCCCC2)cc1`, the growth was 93.7%.

Consider `Cc1cc2nc3c4cc([N+](=O)[O-])ccc4n(CCN(C)C)c3nc2cc1C`, for which the growth is -39.1% (active).

Take `Cc1cn(-c2cc(NC(=O)c3cncc(C#Cc4cnc(N)c5ncccc45)c3)cc(C(F)(F)F)c2)cn1`: the growth was 67.3%.

`Cc1c[n+](Cc2ccc3ccccc3c2)cn1Cc1ccc2ccccc2c1`: the growth was -22.6% (active).

With `Cc1nn(-c2ccccc2)c(N2CCOCC2)c1/C=N/N=c1\sc2ccccc2n1C`, the growth is 71.6%.

Turning to `COc1cccc(-c2nc3cc(NC(=O)c4ccc(Cl)c(C#N)c4)ccc3o2)c1`, the growth is -60.3% (active).

For the compound `Cn1cc(-c2cc(N)n3nc(-c4cn(C)c5ccc(Br)cc45)cc3n2)c2cc(Br)ccc21`, the growth is 97.9%.

With `O=C(/C=C/c1cn(-c2ccccc2)nc1-c1cccc(Nc2ccnc3cc(Cl)ccc23)c1)c1ccc2c(c1)OCO2`, the growth is 68.2%.

With `Nc1nc(Cl)nc2c1ncn2C1O[C@H](CO)[C@@H](O)[C@@H]1F` (stereo not given in full), the growth was 5.22% (active).

As for `CCCCCc1ccc(S(=O)(=O)Nc2cccc(-c3csc(NC(=O)CCCCCN4CCN(CCO)CC4)n3)c2)cc1`, the growth is 85%.

For the compound `CC(C(C(=O)N1CCCCC1)N1CCCCC1)N1CCCCC1` (stereo not given), the growth was 115%.

Regarding `COC(=O)[C@@H](NC(=O)[C@@H](OC)[C@@H]1Cc2cc3cc(OC4CC(OC5CC(O)C(O)C(C)O5)C(O)C(C)O4)c(C)c(O)c3c(O)c2C(=O)[C@H]1OC1CC(OC2CC(OC3CC(C)(O)C(O)C(C)O3)C(O)C(C)O2)C(O)C(C)O1)C(C)C` (stereo not given in full), the growth was -3.89% (active).

Consider `CN1C(=O)N(C)C2C1NN=c1s/c(=C\c3ccc([N+](=O)[O-])cc3)c(=O)n12` (stereo not given), for which the growth was 53.4%.

Consider `COc1ccc(N=Cc2c(O)ccc3c2oc2cc(Cl)c(O)c(Cl)c23)cc1`, for which the growth was 72.5%.

`C=C(C)[C@@H]1CC[C@]2(C(=O)NCCNCCNCCN)CC[C@]3(C)[C@H](CC[C@@H]4[C@@]5(C)CC[C@H](O)C(C)(C)[C@@H]5CC[C@]43C)[C@@H]12`: the growth was -48.6% [100 µM] (active).

For `NNC(=O)CNC(=O)Nc1n[nH]c(=S)s1`, the growth is 111%.

Regarding `CCNC(=O)Oc1ccc(/C(=C(\C)c2ccccc2)c2ccc(OCCCN(C)C)cc2)cc1`, the growth is 86.6%.

With `C=C1C(=O)O[C@H]2[C@H]1CC/C(COC(=O)NCc1c[nH]c3ccccc13)=C\CC[C@@]1(C)O[C@@H]21`, the growth is 48%.

As to `COc1ccc(-c2nc(SCC(=O)Nc3nc(-c4ccccc4)cs3)[nH]c(=O)c2C#N)cc1`, the growth is 84.2%.

On to `CCOc1ccccc1NC1=C(Cl)C(=O)c2nc(C)ccc2C1=O`, for which the growth is -90.7% (active).

Consider `CCCCCc1ccc(S(=O)(=O)Nc2cccc(-c3csc(NC(=O)CCCCCN4CCN(C)CC4)n3)c2)cc1`, for which the growth is 79%.

In the case of `COc1ccc(S(=O)(=O)Nc2cc(/C=C\c3cc(OC)c(OC)c(OC)c3)cc(OC)c2OC)cc1OC`, the growth was 25.5%.

Regarding `O=C(C[P+](c1ccccc1)(c1ccccc1)c1ccccc1)c1ccccc1`, the growth is 103%.

As to `NC(CCl)=NCCC[C@H](N)C(=O)O`, the growth is 91.8%.

Turning to `O[C@H]1CO[C@H]2[C@@H]1OC[C@@H]2Oc1ccc(Nc2ccnc(Nc3ccc(O[C@H]4CO[C@H]5[C@@H]4OC[C@@H]5O)c(Cl)c3)n2)cc1Cl`, the growth was -7.19% (active).

In the case of `CCc1ccc(CCC(=O)Nc2ncc(Cc3ccc(Cl)cc3)s2)o1`, the growth was 0.812% (active).

On to `O=C(Nc1ccc(N=Cc2c(O)[nH]c3ccccc23)cc1)Nc1ccc(S(=O)(=O)Nc2ncccn2)cc1`, for which the growth is 116%.

As for `CN1Cn2c(ccc2C(F)(F)F)C(=O)CS1(=O)=O`, the growth was 115%.

Take `O=C(Nc1nc(-c2ccccc2)nc2c1sc(=S)n2-c1ccccc1)C(F)(F)F`: the growth was 105%.

On to `CCCCN1CCN(c2ccc3nc(-c4ccc5nc(-c6ccc(OCC)cc6)[nH]c5c4)[nH]c3c2)CC1`, for which the growth is 67.3%.

`CC1(C)CCCN1CCCN1c2ccccc2Sc2ccc(Cl)cc21`: the growth was 37.6%.

As to `O=C(CCc1nnc2sc(Cc3ccccc3Cl)nn12)c1nc2ccccc2[nH]1`, the growth is 84.5%.

In the case of `CCOc1ccc(/C=N\N=C\c2ccc(OCC)cc2)cc1`, the growth is 77%.

As to `Cc1c(C)c(C)c([N+](=O)[O-])c([N+](=O)[O-])c1C`, the growth is 82.1%.

Take `O=C1C(Cl)=C(Nc2cccc3ccccc23)C(=O)c2ccccc21`: the growth was -3.45% (active).

In the case of `CCc1n(Cc2ccc3ccccc3c2)cc[n+]1Cc1ccc2ccccc2c1`, the growth is -22.9% (active).
